# Reference: PubChem BioAssay (Tox21)
# Inconclusive results are not listed. Calls of active or inactive are those of the source. Calls come from the whole dose curve.
# Experiment: qHTS assay to identify small molecule agonists of the endoplasmic reticulum stress response signaling pathway - cell viability counter screen (AID 1159517); note: nearly all actives have a fitted effect of over 50% in size
# Details: ESRE-bla HeLa viability, CellTiter-Glo luminescence, 5 h; series mostly up to 61 µM
# Description: U.S. Tox21 Program National Center for Advancing Translational Sciences [NCATS] NIH Chemical Genomics Center [NCGC] U.S. Environmental Protection Agency [EPA] National Institutes of Environmental Health Sciences [NIEHS] National Toxicology Program [NTP] U.S. Food and Drug Administration [FDA] Tox21 Assay Overview: Endoplasmic Reticulum (ER) plays an important role in cellular signaling, protein folding/maturation, stress response, lipid biosynthesis, calcium storage and release etc. Under stress conditions, proteins in ER misfold or unfold, and leading to the expression of ER stress responsive genes. ER stress has been associated with a variety of pathophysiological conditions such as cancer, inflammation, neurodegenerative diseases, diabetes, ischemic heart disease etc. To identify the compounds that induce ER stress response, an ER stress reporter cell line, CellSensor ESRE-bla HeLa (Life Technologies, Carlsbad, CA) containing a beta-lactamase reporter gene under control of the Endoplasmic reticulum Stress Response Element (ESRE) was used to screen Tox21 10K compound library. The cytotoxicity of the Tox21 compound library against the ESRE-bla HeLa cell line was tested in parallel by measuring cell viability using the CellTiter-Glo assay in the same wells.
# Tox21 Assay Protocol Summary: ESRE-bla HeLa cells were dispensed at 1,500 cells/6 uL of assay medium per well into black wall/clear-bottom 1536-well plates using a Multidrop Combi (ThermoFisher Scientific, Waltham, MA) dispenser. After the assay plates were incubated at 37 C and 5% CO2 for an overnight, 23 nL of compounds dissolved in DMSO, positive controls or DMSO only was transferred to the assay plate by a Pintool station (Kalypsys, San Diego, CA). The assay plates were incubated at 37 C and 5% CO2 for 5 hr. One uL of LiveBLAzer B/G FRET substrate (Life Technologies) was added using a FRD (Flying Reagent Dispenser, Aurora Discovery, San Diego, CA) and the plates were incubated at room temperature for 2 hr. Fluorescence intensity (405 nm excitation, 460 nm and 530 nm emissions) was measured using an Envision plate reader (PerkinElmer, Shelton, CT). For cytotoxicity, 4 ul/well of CellTiter-Glo reagent was added into the assay plates using an FRD. After 30 min incubation at room temperature, the luminescence intensity was measured using a ViewLux plate reader (PerkinElmer).
# % is set by controls: 0 for no effect and ±100 for the full control effect.
SMILES,outcome,"activity change, negative = cytotoxicity"
O=C(c1ccccc1)c1cccc(O)c1,inactive,–
COc1cc(S(N)(=O)=O)cc(C(=O)O)c1OC,inactive,–
COC(=O)c1ccc(NC(C)=O)cc1OC,inactive,–
C=CCON/C(CCC)=C1\C(=O)CC(C)(C)C(C(=O)OC)=C1O,inactive,–
CC(=O)Nc1ccc(OCCOCCOc2ccc(NC(C)=O)cc2)cc1,inactive,–
COC(=O)c1cc(Cl)c(NC(C)=O)cc1OC,inactive,–
CCCCCCCCCCCCCCCC/C=C/C1CC(=O)OC1=O (stereo not given),inactive,–
CCCCOCCCC,inactive,–
CCCCCCCCCCCCCCCC(=O)OC,inactive,–
CC(C)C[P+](C)(CC(C)C)CC(C)C,inactive,–
CCCC(=O)CC,inactive,–
CCCCCCC(=O)c1ccccc1,inactive,–
O=C1c2ccccc2C(=O)N1CO,inactive,–
CCc1ccc(CC)cc1,inactive,–
Cc1cc(O)c(Cl)cc1C,inactive,–
CC(O)C(CO)C(C)O (stereo not given),inactive,–
CCCC(=O)C(CC)Sc1ccoc1C (stereo not given),inactive,–
CCCCC(O)/C=C(C)/C=C/C=C/C(=O)N1CCCC1=O (stereo not given),inactive,–
O=C(O)CCCCCCCCCC(=O)O,inactive,–
CCCCCCCCCCCBr,inactive,–

SMILES,outcome,"activity change, negative = cytotoxicity"
CCCCc1ccc(Cl)cc1,inactive,–
CCC(=O)OCCOc1ccccc1,inactive,–
Cc1ccc2ccccc2n1,inactive,–
CSC(=O)c1cccc2nnsc12,inactive,–
COC(=O)/C=C(\C)CCC=C(C)C,inactive,–
Cc1ccccc1C#N,inactive,–
CC(CC(=O)Cl)CC(C)(C)C (stereo not given),inactive,–
Cc1ccc(OC(=O)CC(C)C)cc1,inactive,–
O=C(O)CCC(=O)Nc1ccc(S(=O)(=O)Nc2nccs2)cc1,inactive,–
O=c1[nH]c(=O)c2cn[nH]c2[nH]1,inactive,–
CCOCCOCCOC(C)=O,inactive,–
CC(C)CC(O)Cc1ccccc1 (stereo not given),inactive,–
CCCCCC(=O)CC,inactive,–
CCCCCCCCCCCCCCCCN(C)C,–,-14.5% [at 6.95 µM] (inactive)
CC[N+](C)(CC)CC,inactive,–
O=C(OOC(=O)c1ccccc1)c1ccccc1,inactive,–
N#Cc1ccccc1C#N,inactive,–
CC1(C)S[C@@H]2[C@H](NC(=O)Cc3ccccc3)C(=O)N2[C@H]1C(=O)O (tested in a mixture with another compound),inactive,–
C[C@@H](CN1CC(=O)NC(=O)C1)N1CC(=O)NC(=O)C1,inactive,–
CC(C)(O)c1ccc(C(C)(C)O)cc1,inactive,–
